PubChem BioAssay AID1159606 (Sanford-Burnham Center for Chemical Genomics, 2016)
The whole screen tested about 360,000 compounds, of which about 7,300 (2%) were called active. What follows is part of a selection rich in actives, with near analogues and random picks from the rest. A number with no mark means an inactive call. Rule as the data show it: active = inhibition above about 50%; inactive = the rest.

test: inhibitors of TWEAK-Fn14 signaling, primary screen, luciferase reporter cells, uHTS (AID 1159606); conditions: TWEAK-stimulated Fn14 reporter cells, luciferase luminescence, 8 h; at 10 µM; hits give high values

Structure (SMILES)	inhibition
O=C1CC[C@@H](C(=O)N2CSC[C@@H]2C(=O)Nc2ccc(C(F)(F)F)cc2)N1	22.5%
CCOC(=O)[C@]12CCC=C1N(CCC1=CCCCC1)C(=O)[C@H](CC(=O)NCc1ccc(C)o1)C2	5.47%
Cc1nc(-c2ccc(NC(=O)c3cccs3)cc2)cs1	69% (active)
CC(=O)c1ccc(OCC(=O)N(C)C2CCS(=O)(=O)C2)cc1 (configuration not stated)	0.02%
Cc1ccc(-c2c(C)n([O-])c3c([n+]2=O)CCC3)cc1	19%
CCCC(=O)Nc1ccc(C(=O)NCCCn2ccnc2)cc1	-38.4%
CCCc1ccc(-c2c(C)sc(NC(=O)c3ccnn3C)c2C#N)cc1	13.3%
COc1ccc(S(=O)(=O)N2C[C@H]3CON(C)[C@H]3C[C@H]2c2cccc(Br)c2)cc1	-6.92%
CC(C)(C)c1ccc(Cn2nnc3c(=O)[nH]c(C4CCCN(C(=O)c5ccco5)C4)nc32)cc1 (configuration not stated)	25.6%
COc1cc2c(=O)n(C)c3ccccc3c2cc1OC	-37.3%
O=C(NC1CCCC1)C1c2ccccc2OCC(=O)N1Cc1ccccc1 (configuration not stated)	2.4%
C[N+](C)(C)CCNC(=O)c1c[nH]c2ccccc12	-3.99%
COc1cccc(CNc2nc(NCc3ccccc3OC)nc3ccsc23)c1	63.1% (active)
CN1CCN(S(=O)(=O)c2ccc(N3CCN(S(=O)(=O)c4cccs4)CC3)nc2)CC1	-14.8%
O=C(c1ccc2c(c1)N(Cc1ccc(F)cc1)C(=O)CS2)N1CCOCC1	-16.2%
N#CCCN(C(=S)Nc1ccc(Cl)c(Cl)c1)C1CCCCC1	7.89%
CC(=O)C1=C(C)NC2=C(C(=O)CC(C)(C)C2)C1C (configuration not stated)	16%
Cc1cccc(C(=O)Nc2nnc(S(=O)(=O)N3CCCCCC3)s2)c1	-46.1%
COc1ccc(NC(=O)CN(C)C(=O)CNC(=O)C2CCCCC2)cc1	-2.69%
Cc1ccc(NC(=O)CSc2nn3c(=O)c(C)nnc3s2)cc1Cl	8.21%
COCCNC(=O)c1ccccc1-c1nc(-c2ccccc2Cl)no1	-18.8%
c1c2c(cc3sc(N4CCCCC4)nc13)OCCO2	98.9% (active)
Cc1cccc(CN2CCC(CNC(=O)Nc3ccc(F)c(Cl)c3)CC2)c1	10.9%

Structure (SMILES)	inhibition
CCOc1c2ccc(C(=O)NCc3ccc4c(c3)OCO4)cc2nn1C	-1.73%
Cc1ccc(S(=O)(=O)Nc2nc3ccccc3nc2N2CCc3ccccc3C2)cc1	86.8% (active)
CCOC(=O)c1c(C)[nH]c2c1-c1ccccc1C(=O)C2=O	101% (active)
CC(CN1CCCCC1)OC(=O)c1ccccc1Cl (configuration not stated)	16.6%
CCCCc1ccc(NS(=O)(=O)c2cccc(C(=O)N3CCCN(C)CC3)c2)cc1	13.3%
CCCC(NC(=O)c1ccco1)c1nc2ccccc2[nH]1 (configuration not stated)	19.6%
O=[N+]([O-])c1ccc2oc(-c3cccc(O)c3)nc2c1	5.84%
CC(C)Oc1ccc(/C=C(\NC(=O)/C=C/c2ccco2)C(=O)NCCc2nc3ccccc3[nH]2)cc1	13.7%
COc1cccc(/C=C/C(=O)OCC(=O)N2CCN(c3ccccc3)CC2)c1	77.7% (active)
CCOC(=O)[C@]12CCC=C1N(Cc1ccco1)C(=O)[C@H](CC(=O)N1CCSCC1)C2	13.3%
O=C(O)Cc1ccc(NCc2ccccc2Cl)cc1	22.4%
CCc1ccc(NC(=O)C(=O)NNC(=O)c2cccs2)cc1	-12.2%
CC1=NN(/C(=N\c2nnc(C)s2)Nc2ccccc2)[C@H](c2ccc(C)cc2)S1	-7.27%
N#Cc1ccc(OCC(=O)Nc2nc(-c3ccccn3)cs2)cc1	-7.26%
COc1cccc(-n2c(SCC(=O)NC3CCS(=O)(=O)C3)nc3ccccc3c2=O)c1 (configuration not stated)	6.23%
C/C(=N/NC(=O)c1ccncc1)c1ccc2c(c1)OCO2	11.5%
CCCOc1ccccc1-c1nc(SCCC(=O)O)n[nH]1	-9.1%
Cc1cnc(NC(=O)Cn2cnc3c2c(=O)n(C)c(=O)n3C)s1	6.18%
COC(=O)C1[C@H]2SC(C)(C)C(C(=O)OC)N2C(=O)N1Cc1nc2ccccc2s1 (some centres not stated)	10%
COc1ccc2c(c1)C=CC1(O2)N(CCO)c2ccccc2C1(C)C (configuration not stated)	86.2% (active)
C[C@H](CO)N1C[C@H](C)[C@H](CN(C)C(=O)Nc2ccc3c(c2)OCO3)Oc2ncc(Br)cc2C1=O	-2.28%
CC(C)C[C@@H]1Cc2[nH][nH]c(=O)c2[C@H](CCc2ccccc2)O1	17%
Cc1cc2nc(-c3ccc(F)cc3)c(Cc3ccsc3)n2c(C)c1Br	0.39%

Structure (SMILES)	inhibition
Cc1ccc(C(=O)N/C(=C\c2cccs2)C(=O)NCCc2ccccn2)cc1C	5.63%
Cc1cccc(C)c1NC(=O)CN1CCN(c2ccc(F)cc2)CC1	0%
CCOC(=O)[C@H]1Nc2ccc(Cl)cc2[C@@H]2[C@H]1C1CC(c3ccccc31)N2C(=O)OCc1ccccc1 (some centres not stated)	-23.5%
N#Cc1ccccc1NC(=O)c1ccc2c(c1)OCO2	-17.5%
CN(c1ccc(OCC(=O)OCC(=O)Nc2cccc([N+](=O)[O-])c2)cc1)S(=O)(=O)c1ccc(F)cc1	-9.04%
Cc1ccc2c(Cl)c(C(=O)NCCCn3ccnc3)sc2c1	-11.3%
CC1(C)OC(=O)C2=C(C[C@@H](C3CC3)O[C@H]2CCc2cccc(Cl)c2)O1	-0.44%
CCC1CCCCN1C(=O)CSc1nc2c(c(=O)n1C)SC(C)C2 (configuration not stated)	4.38%
Cn1nnc2cc(C(=O)NCCC3=CCCCC3)ccc21	51.2% (active)
CC1(C)CC(=O)C2=C(C1)N=C1SCCC(=O)N1C2c1ccc(C(F)(F)F)cc1 (configuration not stated)	1.88%
CSCCC(NC(=O)C1CCC(C)CC1)C(=O)NCc1ccco1 (configuration not stated)	-2.99%
O=C(OCC(=O)N1CCCC1)c1ccco1	70.7% (active)
Cc1nc(N2CCN(c3ccccn3)CC2)c2c(C)c(C(=O)Nc3ccc(F)c(Cl)c3)sc2n1	66.9% (active)
CCOCCCN(C)C1CCN(C(=O)c2oc3ccccc3c2NC(=O)COc2cccc(C)c2)CC1	-4.99%
CCC(C(=O)OC)n1cnc2scc(-c3ccc(C)cc3)c2c1=O (configuration not stated)	0.23%
COc1cccc2c1C(=O)c1c(O)c3c(c(O)c1C2=O)CC(O)(C(C)=NNC(=O)c1ccc(Cl)c(Cl)c1)CC3OC1CC(N)C(O)C(C)O1 (configuration not stated)	100% (active)
O=C(Nc1sc2c(c1-c1nc3ccccc3[nH]1)CCCC2)C1CC1	-8.49%
COc1ccc(Cc2nnc(SCC(=O)N(c3ccccc3)C(C)C)n(N)c2=O)cc1	4.78%
CC(CC(=O)O)C(=O)c1ccc(Cl)c([N+](=O)[O-])c1 (configuration not stated)	0.14%
Cc1ccc(-c2ccc(CN3C(C)C(=O)N(Cc4cn(CCC5OCCCO5)nn4)CCS3(=O)=O)cc2)cc1 (configuration not stated)	5.69%
N#Cc1ccsc1NC(=O)CN1CCCCC1	-0.37%
CCCOc1ccc(F)cc1-c1cc(C(=O)Nc2ccc(F)cc2)[nH]n1	37.3%
O=C(Nc1nnc(COc2ccccc2)s1)Nc1ccccc1F	62.4% (active)

Structure (SMILES)	inhibition
CCCCn1c(N)c(N(Cc2ccccc2OC)C(=O)COc2cc(C)ccc2Cl)c(=O)[nH]c1=O	-6.52%
CN(C)CCCNC(=O)c1cc(C(=O)Cc2ccc(Cl)cc2)c[nH]1	5.27%
CC1CCCCC1NC(=O)COc1ccc(C#N)cc1 (configuration not stated)	2.53%
O=C(C[C@H]1C[C@H](C(=O)N2CCOCC2)[C@@]2(CCC3CCCC3)c3[nH]c4ccc(Cl)cc4c3CCN2C1=O)NCc1ccco1	32.8%
O=C(/C=C/Sc1ncn[nH]1)c1ccc(Cl)cc1	46.2%
COc1ccc(-c2csc(NC3OC(=O)c4ccccc43)n2)cc1 (configuration not stated)	66.2% (active)
CC1(C(=O)NS(=O)(=O)c2ccccc2)CCN1C(=O)C1CCCCC1 (configuration not stated)	-10.4%
COC(=O)c1cc2n(n1)CCCNC2=O	-0.66%
CC(=O)c1ccc(-c2cnc3c(NC=O)cc(-c4cccc(NS(C)(=O)=O)c4)cn23)cc1	-8.7%
CCCCc1ccc(S(N)(=O)=O)cc1	-10.5%
COc1ccc(N/C=C(\C2OC(=O)c3ccccc32)[N+](=O)[O-])cc1 (configuration not stated)	9.49%
Cc1cc(C)cc(NC(=O)N2CCCCCCC2)c1	-11.9%
Cc1nc2nc(SCC(=O)c3ccccc3)[nH]c2cc1Br	-4.34%
COc1ccc2c(c1)c(=Cc1ccc(N(C)C)cc1)c1cc(-c3ccccc3)[n+](C)n12	100% (active)
N#Cc1ccc(-c2ccc3nccn3c2)cc1	-15.9%
COc1ccc(-c2cc(C(=O)N(C)Cc3ccc(OC)c(OC)c3OC)c3ccccc3n2)cc1OC	19.7%
O=C(NC1CC1)c1cccc(Br)c1	84.3% (active)
CC(C)(CCl)C(=O)Nc1ccc(Sc2ccc(F)cc2)cc1	60.9% (active)
O=C1c2ccccc2C(=O)N1CCC#Cc1ccc2cc(C3(O)CCCCC3)oc(=O)c2c1	71.2% (active)
CCc1ccccc1NC(=O)/C(=C/c1ccccc1)c1ccccc1	-19.8%
Cc1ccc(C(=O)CSc2ccccc2C(=O)O)cc1	53.3% (active)
O=C1NC[C@H](Cc2ccc(O)cc2)N(C[C@@H]2CCCN2C[C@H](Cc2ccccc2)N2C[C@H](Cc3ccccc3)N(CC3CCCCC3)C(=O)C2=O)C1=O	-9.41%
CC1CC(=O)Nc2ccccc2N1C(=O)COc1ccc2cc(Br)ccc2c1 (configuration not stated)	-17.9%
